# Test results taken from PubChem BioAssay (Tox21).
# Unmarked numbers belong to inactive results. Records with an inconclusive call do not appear. Where a call stands in place of a potency, no number is given. The source made the active and inactive calls. Unless noted, calls come from the whole dose curve; as a rule, active = well fitted curve in the direction sought with a large enough effect in the repeat runs; inconclusive = weak or mixed curves; inactive = no such curve, though single readings can be large; an effect the other way counts as inactive or inconclusive.
# How the values were obtained:
# Aromatase (Homo sapiens) = Aromatase (Homo sapiens) (UniProt P11511); test: qHTS assay to identify aromatase inhibitors (AID 743083); note: nearly all actives have a fitted effect of over 55% in size; note: potency is the fitted concentration of half-maximal effect
# Aromatase (Homo sapiens), sequence (P11511 whole entry, looked up): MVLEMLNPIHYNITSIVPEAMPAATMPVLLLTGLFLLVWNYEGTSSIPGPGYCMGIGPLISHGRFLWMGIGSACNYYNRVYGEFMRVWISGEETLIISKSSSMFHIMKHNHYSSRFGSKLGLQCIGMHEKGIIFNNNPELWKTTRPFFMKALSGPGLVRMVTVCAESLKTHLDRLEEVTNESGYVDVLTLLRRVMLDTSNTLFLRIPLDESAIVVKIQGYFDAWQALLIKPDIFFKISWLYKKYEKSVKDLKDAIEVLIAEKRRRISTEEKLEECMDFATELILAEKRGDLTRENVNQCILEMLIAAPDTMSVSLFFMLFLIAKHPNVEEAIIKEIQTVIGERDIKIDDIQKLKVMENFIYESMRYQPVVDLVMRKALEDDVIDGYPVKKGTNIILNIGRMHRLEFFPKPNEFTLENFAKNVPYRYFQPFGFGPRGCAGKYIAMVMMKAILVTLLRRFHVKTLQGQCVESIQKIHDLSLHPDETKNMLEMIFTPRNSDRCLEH
# [1] = qHTS assay to identify small molecule antagonists of the estrogen related receptor (ERR) signaling pathway (AID 1224819; note: nearly all actives have a fitted effect of over 50% in size; note: potency is the fitted concentration of half-maximal effect)
# How it was run: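 Luminescence readout (One-Glo, 30 min, RT) of ERR cell line after 18 h compound exposure at 37 C; cells seeded 2,000/well, pre-incubated 6 h, compounds pinned from DMSO stocks.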
# [2] = qHTS assay to identify small molecule agonists of the estrogen related receptor (ERR) signaling pathway (AID 1224820)
# How it was run: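 ERR reporter cell line (from NTP), 2,000 cells/well, incubated 6 h before compound addition, then 18 h at 37 C. Luminescence measured 30 min after One-Glo reagent at room temperature.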
# [3] = test system: estrogen-related receptor alpha (ERRalpha) with PGC-1alpha coactivator, human; test: qHTS assay to identify small molecule antagonists of the estrogen related receptor signaling pathway with the pleiotropic PPARgamma coactivator (PGC) (AID 1224821; calls by dose curve; note: nearly all actives have a fitted effect of over 50% in size; note: potency is the fitted concentration of half-maximal effect)
# How it was run: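 PGC/ERR reporter cell line, plated 6 h before compound addition, then exposed 18 h at 37 °C. Luciferase activity read by luminescence 30 min after One-Glo addition; decrease indicates antagonism.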
# [4] = qHTS assay to identify small molecule antagonists of the estrogen related receptor signaling pathway with the pleiotropic PPARgamma coactivator (PGC) cell viability counter screen (AID 1224822;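 note: series mostly up to about 46 µM; viability read after 17.5 h compound exposure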)
# How it was run: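 PGC/ERR cells were plated at 2,000 per well and allowed 6 h to settle before compound addition. Following 17.5 h at 37 C, CellTiter-Fluor reagent was added and fluorescence was read 30 min later.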
# [5] = qHTS assay to identify small molecule agonists of the estrogen related receptor signaling pathway with the pleiotropic PPARgamma coactivator (PGC) (AID 1224823)
# How it was run: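 PGC/ERR reporter cells seeded 6 h, then exposed to compounds (23 nL in DMSO) for 18 h at 37 C. One-Glo luciferase luminescence read after 30 min at room temperature.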
# [6] = qHTS assay to identify small molecule agonists of the estrogen related receptor signaling pathway with the pleiotropic PPARgamma coactivator (PGC) from Tox21 10K library (AID 1224842); note: nearly all actives have a fitted effect of over 15% in size
# How it was run: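 Luminescence from One-Glo (30 min, room temperature) measured after PGC/ERR cells had 18 h at 37 C with pinned compound (23 nL in DMSO). Cells had been seeded at 2,000 per well and pre-incubated 6 h.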
# [7] = A CellTox Green Cytotoxicity Assay to monitor cytotoxicity in HepG2 cells - 0 hour (AID 1224882); note: nearly all actives have a fitted effect of over 35% in size; note: potency is the fitted concentration of half-maximal effect
# How it was run: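 Using 1536-well format, dye-containing HepG2 suspension was seeded, allowed 5 h at 37 C/5% CO2, dosed by pintool with compounds, positive and negative controls, and imaged for fluorescence across 40 h.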
# [8] = qHTS assay to identify small molecule HDAC inhibitors (AID 1259364);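 note: wild-type HCT-116 cells with endogenous class I/II HDAC activity; top concentration of the series differs between compounds; nearly all actives have a fitted effect of over 45% in size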
# How it was run: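 Read-out: luminescence of HDAC-Glo I/II reagent, 30 min RT, reflecting class I/II deacetylase activity in whole HCT-116 cells pre-exposed 2 h to DMSO-dissolved compounds.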
# [9] = qHTS assay to identify small molecule agonists of the sonic hedgehog signaling (Shh) pathway (AID 1259368; calls by dose curve;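 note: NIH/3T3-derived 3T3Gli1-Luc cells carrying a stable Gli1-driven firefly luciferase reporter; series mostly up to about 92 µM; nearly all actives have a fitted effect of over 15% in size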)
# How it was run: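 A Gli1 transcriptional response element controlled firefly luciferase in 3T3Gli1-Luc cells. Compounds and a positive control were added 4 hr after plating, and cells were incubated a further 24 hr at 37 C before luminescence detection.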
# [10] = Caspase-3/7 induction in HepG2 cells by small molecules, qHTS assay (AID 1346978); note: nearly all actives have a fitted effect of over 15% in size; note: potency is the fitted concentration of half-maximal effect
# How it was run: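 Caspase-3/7 induction was measured by Caspase-Glo 3/7 luminescence (30 min, room temperature) after a 17 hr compound exposure of wild-type HepG2 cells seeded at 2,000 per well and pre-incubated 5 hr.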
# [11] = Caspase-3/7 induction in CHO-K1 cells by small molecules, qHTS assay (AID 1346980); note: nearly all actives have a fitted effect of over 15% in size
# How it was run: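 Luminescent Caspase-Glo 3/7 read (30min, room temperature) quantified apoptosis induction. Cells were wild-type CHO-K1, treated with compound for 17hr at 37 C and 5% CO2.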
# [12] = molecular target: Acetylcholinesterase (Homo sapiens) (UniProt P22303); test: Acetylcholinesterase (AChE) small molecule antagonists: colormetric cell-based qHTS assay (AID 1347395; calls by dose curve; note: nearly all actives have a fitted effect of over 30% in size)
# Acetylcholinesterase (Homo sapiens), sequence (P22303 whole entry, looked up): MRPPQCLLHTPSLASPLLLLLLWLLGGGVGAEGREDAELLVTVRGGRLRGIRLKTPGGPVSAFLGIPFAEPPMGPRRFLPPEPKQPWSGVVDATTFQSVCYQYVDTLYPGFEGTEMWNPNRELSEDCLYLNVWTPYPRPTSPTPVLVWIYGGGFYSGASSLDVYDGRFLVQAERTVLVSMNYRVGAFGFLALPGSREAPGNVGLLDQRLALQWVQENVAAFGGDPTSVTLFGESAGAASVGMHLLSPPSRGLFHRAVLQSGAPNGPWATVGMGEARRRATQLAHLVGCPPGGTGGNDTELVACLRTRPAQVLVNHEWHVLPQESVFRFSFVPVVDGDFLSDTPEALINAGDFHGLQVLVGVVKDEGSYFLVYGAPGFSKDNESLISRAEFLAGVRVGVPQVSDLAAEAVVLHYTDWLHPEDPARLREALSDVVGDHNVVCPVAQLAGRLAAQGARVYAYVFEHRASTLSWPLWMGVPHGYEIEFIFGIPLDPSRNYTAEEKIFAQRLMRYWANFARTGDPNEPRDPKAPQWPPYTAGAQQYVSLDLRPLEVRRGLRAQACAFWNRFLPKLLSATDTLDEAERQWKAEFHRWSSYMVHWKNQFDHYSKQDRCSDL
# How it was run: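 Colorimetric readout: DTNB quantifies thiocholine from acetylthiocholine hydrolysed by endogenous AChE of SH-SY5Y cells (2,000/well, plated overnight). Compound pretreatment 30 min, substrate incubation 90 min, both 37 C.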
# [13] = molecular target: Acetylcholinesterase (Homo sapiens) (UniProt P22303); test: Acetylcholinesterase (AChE) small molecule antagonists: enzyme-based qHTS assay (AID 1347397; calls by dose curve; note: nearly all actives have a fitted effect of over 55% in size; note: potency is the fitted concentration of half-maximal effect); details: Potency: AChE enzyme activity inhibition; outcome: AChE enzyme activity inhibition
# How it was run: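 rhAChE 50 mU/mL (dispensed) + cpd or DMSO, 30 min RT; add DTNB/acetylthiocholine cocktail, 10 min RT; colorimetric thiocholine readout. qHTS, 1536-well format.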
# [14] = molecular target: Acetylcholinesterase (Homo sapiens) (UniProt P22303); test: Acetylcholinesterase (AChE) small molecule antagonists: fluorescence cell-based qHTS assay (AID 1347398; calls by dose curve; note: nearly all actives have a fitted effect of over 50% in size); details: Potency: AChE activity; outcome: AChE activity
# How it was run: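 Read-out is Thiolite Green fluorescence at Ex/Em = 490/520 nm, formed by reaction with thiocholine released when cellular AChE in SH-SY5Y cells hydrolyzes acetylthiocholine. Compounds were preincubated 30 min at 37 C before substrate.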
# [15] = molecular target: Acetylcholinesterase (Homo sapiens) (UniProt P22303); test: Acetylcholinesterase (AChE) small molecule antagonists: enzyme-based qHTS assay with human liver microsomes (AID 1347399; calls by dose curve; note: nearly all actives have a fitted effect of over 60% in size; note: potency is the fitted concentration of half-maximal effect); details: Potency: qHTS inhibition; outcome: qHTS inhibition
# How it was run: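 Recombinant human AChE (50 mU/mL in the enzyme mix) and human liver microsomes (0.25 mg/mL final) were preincubated with compound and NADPH (0.25 mg/mL final) for 30 min at 37 C. Acetylthiocholine/DTNB was then added; thiocholine was read colorimetrically after 10 min at room temperature.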
# [16] = molecular target: Aryl hydrocarbon receptor (Homo sapiens) (UniProt P35869); test: qHTS assay to identify small molecule that activate the aryl hydrocarbon receptor (AhR) signaling pathway (AID 743085)
# Aryl hydrocarbon receptor (Homo sapiens), sequence (P35869 whole entry, looked up): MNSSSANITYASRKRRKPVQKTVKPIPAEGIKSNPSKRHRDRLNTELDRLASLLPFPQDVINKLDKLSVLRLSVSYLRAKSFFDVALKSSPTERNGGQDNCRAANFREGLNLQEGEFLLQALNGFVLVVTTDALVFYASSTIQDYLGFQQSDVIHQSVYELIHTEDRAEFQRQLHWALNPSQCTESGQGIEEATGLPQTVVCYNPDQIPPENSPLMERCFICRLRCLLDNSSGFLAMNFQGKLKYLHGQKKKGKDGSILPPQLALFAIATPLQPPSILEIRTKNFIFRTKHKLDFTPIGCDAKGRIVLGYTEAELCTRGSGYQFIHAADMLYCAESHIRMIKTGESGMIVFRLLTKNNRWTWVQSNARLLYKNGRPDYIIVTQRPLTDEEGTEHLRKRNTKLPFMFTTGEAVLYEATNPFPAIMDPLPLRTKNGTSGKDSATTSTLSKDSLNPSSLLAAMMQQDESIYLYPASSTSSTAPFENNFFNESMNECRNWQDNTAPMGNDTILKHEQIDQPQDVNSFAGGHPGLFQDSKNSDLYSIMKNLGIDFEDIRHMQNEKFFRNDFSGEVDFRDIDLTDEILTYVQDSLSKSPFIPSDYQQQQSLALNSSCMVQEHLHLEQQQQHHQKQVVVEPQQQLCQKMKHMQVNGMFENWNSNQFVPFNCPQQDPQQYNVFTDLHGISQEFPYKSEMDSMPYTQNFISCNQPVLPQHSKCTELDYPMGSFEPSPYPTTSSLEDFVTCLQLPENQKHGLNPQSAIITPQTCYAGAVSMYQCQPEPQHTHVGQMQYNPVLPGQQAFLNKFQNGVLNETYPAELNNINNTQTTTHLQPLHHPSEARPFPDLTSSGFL
# How it was run: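 Luminescence (ONE-Glo) from a dioxin-responsive-element luciferase reporter in HG2L7.5c1 HepG2 cells after 24 hr compound exposure at 37C; viability measured by CellTiter-Fluor fluorescence beforehand.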
# [17] = qHTS assay to identify small molecule antagonists of the retinoic acid receptor (RAR) signaling pathway (AID 1159552; note: nearly all actives have a fitted effect of over 50% in size; note: potency is the fitted concentration of half-maximal effect)
# How it was run: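 Luminescent RARE reporter read-out in C3RL4 cells: 6 hr co-treatment at 37 C of test compounds with retinol at 1 uM final. Cells plated overnight beforehand; luciferase reagent incubated 30 min at room temperature before reading.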
# [18] = qHTS assay to identify small molecule antagonists of the estrogen related receptor (ERR) signaling pathway - cell viability counter screen (AID 1224818);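 note: series mostly up to about 46 µM; viability measured after 17.5 h of compound exposure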
# How it was run: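 After a 6 h pre-incubation, ERR cells were dosed by pin tool with compounds, positive/negative controls or DMSO alone. Following 17.5 h at 37 C and 30 min with CellTiter-Fluor, fluorescence was recorded.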
# [19] = qHTS assay to identify small molecule agonists of H2AX (AID 1224845; active = well fitted activation curve with a large enough effect in the signal ratio in the repeat runs, not every such curve was filed as active; the % refers to the signal ratio)
# How it was run: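 Phospho-H2AX Ser139 measured by HTRF (ex 320 nm; em 665 and 620 nm) after 24 hr antibody incubation. Compounds, 15 concentrations, 0.76% DMSO, were applied to CHO-K1 cells for 3hr at 37C before lysis.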
Compound,Potency (Aromatase (Homo sapiens)),Potency [1],Potency [2],Potency [3],Potency [4],Potency [5],Potency [6],Potency [7],outcome [8],outcome [9],Potency [10],outcome [11],Potency [12],Potency [13],Potency [14],Potency [15],Potency [16],Potency [17],Potency [18],Potency [19]
CO/C=C(/C(=O)OC)c1ccccc1Oc1cc(Oc2ccccc2C#N)ncn1,41.1 µM (active),4.86 µM (active),inactive,8.31 µM (active),inactive,inactive,inactive,inactive,inactive,inactive,inactive,inactive,inactive,inactive,inactive,inactive,–,–,–,–
O=C(Nc1ccccc1-c1ccc(Cl)cc1)c1cccnc1Cl,–,inactive,inactive,inactive,inactive,inactive,inactive,41.2 µM (active),inactive,inactive,inactive,inactive,inactive,inactive,–,inactive,inactive,inactive,inactive,inactive
Nc1ccc(Cl)cc1[N+](=O)[O-],inactive,–,–,–,–,–,inactive,–,–,–,–,–,inactive,inactive,inactive,inactive,–,inactive,–,inactive
Cc1cc(C)c(C(=O)P(=O)(c2ccccc2)c2ccccc2)c(C)c1,–,–,–,–,–,–,inactive,inactive,inactive,inactive,inactive,inactive,inactive,inactive,inactive,inactive,–,inactive,–,–
CC(c1ccccc1)(c1ccc(O)cc1)c1ccc(O)cc1,–,–,–,–,–,–,inactive,inactive,inactive,inactive,–,inactive,inactive,–,inactive,inactive,–,–,–,–
ClC1=C(Cl)C(Cl)(Cl)C(Cl)=C1Cl,–,–,–,–,–,–,–,–,–,–,inactive,–,inactive,inactive,inactive,inactive,–,inactive,–,–
OC(Cc1ccccc1Cl)(Cn1[nH]cnc1=S)C1(Cl)CC1 (stereo not drawn),–,–,–,–,–,–,–,inactive,inactive,inactive,inactive,inactive,inactive,inactive,inactive,inactive,–,inactive,–,inactive
O=C1OC(=O)c2c(Cl)c(Cl)c(Cl)c(Cl)c21,inactive,–,–,–,–,–,–,–,–,–,inactive,–,inactive,inactive,inactive,inactive,inactive,inactive,–,–
c1ccc2c(c1)Sc1ccccc1N2CC1CN2CCC1CC2 (stereo not drawn),–,–,–,–,–,–,inactive,inactive,inactive,inactive,–,inactive,inactive,inactive,inactive,inactive,inactive,29.8 µM (active),–,–
O=C1C(I)=CC(=C(c2cc(I)c(O)c(I)c2)c2ccccc2C(=O)O)C=C1I,inactive,–,–,–,–,–,–,inactive,inactive,inactive,inactive,inactive,inactive,34.7 µM (active),inactive,inactive,inactive,inactive,–,inactive
Cc1nnc2n1-c1sc(CCc3ccc(CC(C)C)cc3)cc1C(c1ccccc1Cl)=NC2C (stereo not drawn),–,–,–,–,–,–,inactive,inactive,inactive,inactive,–,inactive,inactive,inactive,inactive,inactive,inactive,33.5 µM (active),–,–
Cc1ccc(N(SC(F)(Cl)Cl)S(=O)(=O)N(C)C)cc1,3.86 µM (active),–,–,–,–,–,inactive,inactive,inactive,inactive,inactive,inactive,inactive,–,–,71 µM (active),inactive,13.7 µM (active),–,inactive
ClC1=C(Cl)[C@]2(Cl)[C@@H]3[C@@H](Cl)[C@H]4O[C@H]4[C@@H]3C1(Cl)C2(Cl)Cl,–,–,–,–,–,–,inactive,inactive,inactive,inactive,inactive,inactive,inactive,inactive,inactive,inactive,inactive,68.6 µM (active),–,–
COc1ccc(C(c2ccc(OC)cc2)C(Cl)(Cl)Cl)cc1,inactive,inactive,inactive,inactive,inactive,inactive,inactive,inactive,–,inactive,inactive,inactive,inactive,inactive,inactive,inactive,–,inactive,inactive,–
OCC(c1ccc(Cl)cc1)c1ccc(Cl)cc1,30.6 µM (active),–,–,–,–,–,–,inactive,inactive,inactive,–,inactive,inactive,inactive,inactive,inactive,inactive,43.3 µM (active),–,inactive
CC1COC(Cn2cncn2)(c2ccc(Oc3ccc(Cl)cc3)cc2Cl)O1 (stereo not drawn),30.6 µM (active),–,–,–,–,–,inactive,inactive,inactive,inactive,inactive,inactive,inactive,inactive,inactive,inactive,inactive,inactive,–,–
CCCCC(CC)COC(=O)CCCCC(=O)OCC(CC)CCCC (stereo not drawn),inactive,–,–,–,–,–,–,–,–,–,inactive,–,inactive,inactive,inactive,inactive,inactive,inactive,–,–
CCCCC(CC)COC(=O)c1ccc(C(=O)OCC(CC)CCCC)cc1 (stereo not drawn),inactive,–,–,–,–,–,inactive,–,–,–,–,–,inactive,inactive,inactive,inactive,inactive,inactive,–,inactive
COc1ccc(CCN2CCC(Nc3nc4ccccc4n3Cc3ccc(F)cc3)CC2)cc1,21.1 µM (active),–,–,–,–,–,–,–,–,–,26.6 µM (active),–,–,–,–,–,–,1.25 µM (active),–,–
CCCCCCCC#N,inactive,–,–,–,–,–,–,–,–,–,inactive,–,inactive,inactive,inactive,inactive,–,inactive,–,inactive
Nc1ccccc1[N+](=O)[O-],inactive,–,–,–,–,–,–,–,–,–,inactive,–,inactive,inactive,inactive,inactive,inactive,inactive,–,–
